Tests used:
Test in all cases: log2 ratio of Biotin-Ahx-Ub-VS probe labelling (fragment/DMSO); higher = less target engagement (more negative = stronger competition), active = hit call of the paper (q ≤ 0.05, log2 ratio ≤ -1)
Settings in all cases: compound concentration: 200 uM; treatment time: 3 h
USP19 = target: T1, USP19 (UniProt O94966)
T1 sequence (whole entry): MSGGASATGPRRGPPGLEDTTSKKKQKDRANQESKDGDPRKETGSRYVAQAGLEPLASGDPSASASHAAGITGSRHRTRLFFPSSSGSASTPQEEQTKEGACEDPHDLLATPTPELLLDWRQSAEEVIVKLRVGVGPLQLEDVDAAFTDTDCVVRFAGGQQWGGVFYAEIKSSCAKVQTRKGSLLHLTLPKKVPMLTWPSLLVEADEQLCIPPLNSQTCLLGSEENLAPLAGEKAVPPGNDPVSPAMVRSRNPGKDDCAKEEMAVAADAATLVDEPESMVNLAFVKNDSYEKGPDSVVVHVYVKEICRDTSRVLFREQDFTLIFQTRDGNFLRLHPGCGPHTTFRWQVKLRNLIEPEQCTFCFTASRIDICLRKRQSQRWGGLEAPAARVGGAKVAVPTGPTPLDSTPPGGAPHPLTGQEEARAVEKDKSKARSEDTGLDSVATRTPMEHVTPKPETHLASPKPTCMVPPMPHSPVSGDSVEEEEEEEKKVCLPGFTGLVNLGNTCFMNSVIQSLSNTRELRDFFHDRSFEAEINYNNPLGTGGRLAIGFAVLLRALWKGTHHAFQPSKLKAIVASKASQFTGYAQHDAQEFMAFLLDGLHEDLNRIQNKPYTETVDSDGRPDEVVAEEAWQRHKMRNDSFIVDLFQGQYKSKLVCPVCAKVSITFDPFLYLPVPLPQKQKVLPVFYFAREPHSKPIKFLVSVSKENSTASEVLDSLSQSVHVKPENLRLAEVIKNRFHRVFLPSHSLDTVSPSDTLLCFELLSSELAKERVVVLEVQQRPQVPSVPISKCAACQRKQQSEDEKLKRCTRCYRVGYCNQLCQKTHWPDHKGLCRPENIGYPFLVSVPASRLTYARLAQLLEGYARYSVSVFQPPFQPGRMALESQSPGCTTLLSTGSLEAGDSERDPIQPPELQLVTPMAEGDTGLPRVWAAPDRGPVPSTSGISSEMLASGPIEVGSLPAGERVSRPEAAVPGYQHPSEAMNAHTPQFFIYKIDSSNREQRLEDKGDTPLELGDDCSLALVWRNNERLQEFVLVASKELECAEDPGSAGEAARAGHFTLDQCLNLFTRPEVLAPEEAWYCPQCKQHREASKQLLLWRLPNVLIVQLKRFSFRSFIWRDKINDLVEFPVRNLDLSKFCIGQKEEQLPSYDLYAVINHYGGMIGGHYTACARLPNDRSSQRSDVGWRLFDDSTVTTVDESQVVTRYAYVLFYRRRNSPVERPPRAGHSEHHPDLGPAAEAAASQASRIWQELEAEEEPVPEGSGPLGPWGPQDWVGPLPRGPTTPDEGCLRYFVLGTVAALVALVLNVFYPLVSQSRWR
Procedure, shortened: (§1)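 Each value is an average log2 ratio of fragment to vehicle, tested by unpaired t-test. The underlying Spectronaut label-free quantities were global-median-normalised, and only proteins with ≥2 unique peptides were included. Triplicate HEK293T lysate samples (495 µg) were exposed to fragment at 200 µM or vehicle for 3 h, then to Biotin-Ahx-Ub-VS at 0.5 µM final for 1 h, before NeutrAvidin enrichment of labelled DUBs, LysC and trypsin digestion, and diaPASEF LC-MS/MS.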

USP22 = target: T2, USP22 (UniProt Q9UPT9)
T2 sequence (whole entry): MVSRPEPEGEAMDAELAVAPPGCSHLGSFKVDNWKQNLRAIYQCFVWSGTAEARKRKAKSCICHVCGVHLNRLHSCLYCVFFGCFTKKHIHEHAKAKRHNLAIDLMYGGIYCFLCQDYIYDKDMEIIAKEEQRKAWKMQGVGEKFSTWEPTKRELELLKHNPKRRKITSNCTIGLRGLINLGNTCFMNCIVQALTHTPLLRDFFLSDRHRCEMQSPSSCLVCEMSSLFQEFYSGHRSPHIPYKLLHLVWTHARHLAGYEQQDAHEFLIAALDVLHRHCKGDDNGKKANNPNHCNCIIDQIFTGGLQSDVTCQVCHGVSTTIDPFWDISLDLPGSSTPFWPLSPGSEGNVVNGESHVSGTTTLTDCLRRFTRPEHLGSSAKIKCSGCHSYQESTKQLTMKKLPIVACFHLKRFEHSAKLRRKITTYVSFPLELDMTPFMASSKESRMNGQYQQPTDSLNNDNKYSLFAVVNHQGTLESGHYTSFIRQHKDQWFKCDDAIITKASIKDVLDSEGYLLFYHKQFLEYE
Procedure, shortened: as §1

USP24 = USP24 (UniProt Q9UPU5)
Chain of USP24 (Q9UPU5 whole entry): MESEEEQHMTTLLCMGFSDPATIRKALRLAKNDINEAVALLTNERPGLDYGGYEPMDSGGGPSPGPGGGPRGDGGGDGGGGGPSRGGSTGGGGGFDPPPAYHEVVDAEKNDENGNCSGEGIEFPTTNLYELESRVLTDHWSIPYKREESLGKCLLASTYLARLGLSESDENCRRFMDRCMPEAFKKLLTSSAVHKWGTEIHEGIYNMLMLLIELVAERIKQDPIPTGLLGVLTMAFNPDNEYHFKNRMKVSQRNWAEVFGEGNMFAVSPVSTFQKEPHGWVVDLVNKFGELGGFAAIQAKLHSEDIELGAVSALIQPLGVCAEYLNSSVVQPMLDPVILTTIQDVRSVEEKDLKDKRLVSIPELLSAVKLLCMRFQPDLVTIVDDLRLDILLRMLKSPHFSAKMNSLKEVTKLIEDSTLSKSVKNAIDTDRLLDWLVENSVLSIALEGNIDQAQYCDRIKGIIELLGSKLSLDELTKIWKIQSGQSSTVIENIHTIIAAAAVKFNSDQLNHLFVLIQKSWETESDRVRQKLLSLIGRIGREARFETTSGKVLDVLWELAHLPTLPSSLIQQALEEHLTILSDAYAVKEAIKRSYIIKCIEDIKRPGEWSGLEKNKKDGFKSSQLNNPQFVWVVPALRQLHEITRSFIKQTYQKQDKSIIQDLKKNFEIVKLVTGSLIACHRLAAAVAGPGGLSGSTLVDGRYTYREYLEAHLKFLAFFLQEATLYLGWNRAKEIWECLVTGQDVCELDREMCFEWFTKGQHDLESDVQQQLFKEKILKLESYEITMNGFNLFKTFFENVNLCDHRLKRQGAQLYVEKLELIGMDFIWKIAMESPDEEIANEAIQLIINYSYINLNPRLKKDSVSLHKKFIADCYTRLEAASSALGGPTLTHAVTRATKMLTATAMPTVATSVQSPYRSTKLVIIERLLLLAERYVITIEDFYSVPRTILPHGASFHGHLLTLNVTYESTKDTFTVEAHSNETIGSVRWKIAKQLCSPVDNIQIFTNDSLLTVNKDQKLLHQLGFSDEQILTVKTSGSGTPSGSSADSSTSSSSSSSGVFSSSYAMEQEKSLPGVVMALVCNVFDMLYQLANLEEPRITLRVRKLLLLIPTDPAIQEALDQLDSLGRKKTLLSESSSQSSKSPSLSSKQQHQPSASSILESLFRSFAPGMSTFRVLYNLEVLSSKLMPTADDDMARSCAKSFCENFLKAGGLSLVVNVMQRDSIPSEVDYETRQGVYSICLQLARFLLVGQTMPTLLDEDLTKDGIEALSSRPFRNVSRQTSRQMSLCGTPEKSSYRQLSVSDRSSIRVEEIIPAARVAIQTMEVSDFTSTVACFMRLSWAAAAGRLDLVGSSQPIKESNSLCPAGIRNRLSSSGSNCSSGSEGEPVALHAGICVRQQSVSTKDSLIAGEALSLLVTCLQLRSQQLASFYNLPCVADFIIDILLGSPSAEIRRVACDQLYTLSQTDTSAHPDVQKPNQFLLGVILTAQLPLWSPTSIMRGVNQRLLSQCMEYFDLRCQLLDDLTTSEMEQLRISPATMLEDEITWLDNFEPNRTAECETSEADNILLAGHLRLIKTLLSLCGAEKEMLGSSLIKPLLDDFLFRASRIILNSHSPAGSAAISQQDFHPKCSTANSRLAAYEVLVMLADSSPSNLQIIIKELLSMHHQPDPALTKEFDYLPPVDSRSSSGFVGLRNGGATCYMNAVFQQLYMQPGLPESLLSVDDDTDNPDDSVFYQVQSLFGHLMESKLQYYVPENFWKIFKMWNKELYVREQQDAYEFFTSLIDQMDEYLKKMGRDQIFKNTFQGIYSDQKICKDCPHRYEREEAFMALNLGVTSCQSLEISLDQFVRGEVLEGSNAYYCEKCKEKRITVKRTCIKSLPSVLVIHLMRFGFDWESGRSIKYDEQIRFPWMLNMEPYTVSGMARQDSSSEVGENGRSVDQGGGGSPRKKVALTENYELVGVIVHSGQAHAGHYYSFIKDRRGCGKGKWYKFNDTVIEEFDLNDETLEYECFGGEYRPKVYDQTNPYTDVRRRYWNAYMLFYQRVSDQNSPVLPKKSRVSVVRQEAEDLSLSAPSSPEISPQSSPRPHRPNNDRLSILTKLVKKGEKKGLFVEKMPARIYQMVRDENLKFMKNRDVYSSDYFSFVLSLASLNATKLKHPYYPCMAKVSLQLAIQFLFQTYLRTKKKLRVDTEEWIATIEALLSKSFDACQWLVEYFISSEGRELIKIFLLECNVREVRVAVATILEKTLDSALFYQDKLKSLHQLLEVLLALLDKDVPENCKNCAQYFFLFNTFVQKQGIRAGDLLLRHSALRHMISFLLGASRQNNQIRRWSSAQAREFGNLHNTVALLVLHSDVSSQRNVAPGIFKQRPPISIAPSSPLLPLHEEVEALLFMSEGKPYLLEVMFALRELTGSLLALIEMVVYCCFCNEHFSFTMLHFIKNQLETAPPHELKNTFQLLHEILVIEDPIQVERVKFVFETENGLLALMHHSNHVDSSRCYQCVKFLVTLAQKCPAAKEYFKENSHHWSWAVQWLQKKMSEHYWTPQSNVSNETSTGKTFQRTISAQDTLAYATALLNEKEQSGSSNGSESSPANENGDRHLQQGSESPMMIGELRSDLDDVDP
Procedure, shortened: as §1

USP25 = target: T3, USP25 (UniProt Q9UHP3)
T3 sequence (whole entry): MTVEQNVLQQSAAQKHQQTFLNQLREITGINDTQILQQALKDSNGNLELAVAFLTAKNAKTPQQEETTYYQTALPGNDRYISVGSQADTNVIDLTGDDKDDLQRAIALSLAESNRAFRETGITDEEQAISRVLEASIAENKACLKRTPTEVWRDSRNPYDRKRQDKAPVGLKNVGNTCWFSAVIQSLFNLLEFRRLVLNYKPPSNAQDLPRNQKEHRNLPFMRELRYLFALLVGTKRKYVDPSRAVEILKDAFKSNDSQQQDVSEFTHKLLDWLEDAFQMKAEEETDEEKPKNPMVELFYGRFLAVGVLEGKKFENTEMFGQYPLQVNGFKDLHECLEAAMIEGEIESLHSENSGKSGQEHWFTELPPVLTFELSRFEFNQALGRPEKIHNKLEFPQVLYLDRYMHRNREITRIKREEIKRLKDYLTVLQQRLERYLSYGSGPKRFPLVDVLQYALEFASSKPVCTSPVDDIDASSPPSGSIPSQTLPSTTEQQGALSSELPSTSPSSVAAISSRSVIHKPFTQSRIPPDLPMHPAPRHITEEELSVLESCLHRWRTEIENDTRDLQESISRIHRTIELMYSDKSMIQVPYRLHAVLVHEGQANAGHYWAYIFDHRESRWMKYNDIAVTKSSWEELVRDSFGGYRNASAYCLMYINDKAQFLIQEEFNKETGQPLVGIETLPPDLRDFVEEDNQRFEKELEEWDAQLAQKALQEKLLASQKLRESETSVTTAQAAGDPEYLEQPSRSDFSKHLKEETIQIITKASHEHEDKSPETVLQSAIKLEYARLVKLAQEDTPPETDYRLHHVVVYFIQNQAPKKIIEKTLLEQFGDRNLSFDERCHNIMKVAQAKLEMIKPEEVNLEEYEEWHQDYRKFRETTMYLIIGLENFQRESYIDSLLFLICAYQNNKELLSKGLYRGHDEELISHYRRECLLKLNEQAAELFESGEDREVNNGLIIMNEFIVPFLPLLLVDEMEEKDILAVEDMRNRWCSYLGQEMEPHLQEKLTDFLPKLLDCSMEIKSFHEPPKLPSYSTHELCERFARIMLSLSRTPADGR
Procedure, shortened: as §1

USP28 = target: T4, USP28 (UniProt Q96RU2)
T4 sequence (whole entry): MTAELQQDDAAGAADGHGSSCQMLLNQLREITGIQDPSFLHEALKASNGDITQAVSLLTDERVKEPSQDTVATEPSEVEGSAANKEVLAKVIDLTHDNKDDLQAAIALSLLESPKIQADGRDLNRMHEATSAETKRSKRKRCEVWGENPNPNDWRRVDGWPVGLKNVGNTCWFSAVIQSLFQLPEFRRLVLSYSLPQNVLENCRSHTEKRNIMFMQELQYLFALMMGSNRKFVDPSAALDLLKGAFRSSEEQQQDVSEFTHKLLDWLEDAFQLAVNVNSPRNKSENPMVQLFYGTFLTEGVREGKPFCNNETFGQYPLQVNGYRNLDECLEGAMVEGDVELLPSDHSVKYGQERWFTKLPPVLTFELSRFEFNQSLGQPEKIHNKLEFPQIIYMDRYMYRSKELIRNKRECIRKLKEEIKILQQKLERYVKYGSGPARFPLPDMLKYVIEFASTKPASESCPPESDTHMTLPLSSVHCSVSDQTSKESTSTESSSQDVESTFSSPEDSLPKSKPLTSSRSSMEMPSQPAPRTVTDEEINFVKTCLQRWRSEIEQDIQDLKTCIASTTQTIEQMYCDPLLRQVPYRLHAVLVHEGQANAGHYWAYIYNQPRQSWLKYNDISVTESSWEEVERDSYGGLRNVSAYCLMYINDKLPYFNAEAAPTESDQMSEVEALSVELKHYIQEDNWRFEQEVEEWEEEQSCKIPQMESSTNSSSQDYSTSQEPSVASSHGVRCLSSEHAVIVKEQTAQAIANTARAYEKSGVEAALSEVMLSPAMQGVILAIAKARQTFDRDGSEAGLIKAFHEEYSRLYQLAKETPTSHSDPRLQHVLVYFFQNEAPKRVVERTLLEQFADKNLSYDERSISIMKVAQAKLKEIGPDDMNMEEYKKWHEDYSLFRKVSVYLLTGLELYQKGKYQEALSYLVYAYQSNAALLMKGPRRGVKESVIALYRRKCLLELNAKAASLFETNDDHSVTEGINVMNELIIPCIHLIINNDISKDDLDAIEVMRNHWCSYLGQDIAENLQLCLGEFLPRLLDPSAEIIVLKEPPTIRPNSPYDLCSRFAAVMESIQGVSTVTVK
Procedure, shortened: as §1

Measured: log2 ratio of Biotin-Ahx-Ub-VS probe labelling

O=C(CCl)N1CCC[C@@H]1c1ccon1
inactive: USP19 -0.377 | USP22 -0.153 | USP24 -0.653 | USP25 -0.618 | USP28 -0.64
